# TGFb SMAD3 inh: inhibitors of TGF-b signaling; HepG2 CAGA-GFP TGF-b/SMAD3 reporter, GFP fluorescence, 18 h; TGF-beta stimulated, 500 pg/mL final; Potency, µM (doses to about 46.1 µM), for inactives: top-dose activity, negative = inhibition, hits mostly inhibitors; 410,000 tested, 1.2% active; AID 588855; also: % is scaled to controls: 0 for no effect and ±100 for the full control effect; nearly all actives have a fitted effect of over 65% in size
#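 First, reporter cells (HEPG2 CAGA-GFP) rested 2 h at 37 degrees C. Next, compounds were pinned in and TGF-beta added to 500 pg/mL final. After 18 h, GFP was imaged per cell and summed per well.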
# ATXN viability: reduces viability in counter-screen for ATXN expression inhibitors. S2 cells (HEK-293 line with an ATXN2-luciferase reporter) viability, CellTiter-Fluor protease fluorescence, 24 h. Potency, µM (titrated, usually from 56.7 µM), hits mostly cytotoxic. 400,000 tested, 0.49% active; also: nearly all actives have a fitted effect of over 40% in size
# TDP1 cell noCPT: qHTS for Inhibitors of human tyrosyl-DNA phosphodiesterase 1 (TDP1): qHTS in cells in absence of CPT; DT40 Tdp1-/- hTDP1 cells, no CPT, ATP luminescence, 48 h; Potency, µM (doses to about 46.2 µM), without a hit: at the highest dose activity change, negative = growth inhibition, most hits filed as inhibitors; 420,000 tested, 15% active; AID 686978, 2013; also: % is scaled to controls: 0 for no effect and ±100 for the full control effect; nearly all actives have a fitted effect of over 55% in size
#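 Camptothecin absent (DMSO only). Human TDP1-complemented DT40 knockout cells, 400 cells/well, 37 °C for minimum 48 hr; ATP measured via CellTiter-Glo, 30 min dark incubation, luminescence.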
# ATXN2 expr inh: inhibitors of ATXN2 expression. 360,000 tested, 0.72% active. HEK-293 ATXN2-luciferase reporter, luminescence, 24 h. AID 1745845. Potency, µM (doses to about 57 µM), for the others: at the highest dose activity change, negative = inhibition, most hits filed as inhibitors; also: % is scaled to controls: 0 for no effect and ±100 for the full control effect; nearly all actives have a fitted effect of over 55% in size
#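 ATXN2-luciferase reporter cells (luciferase flanked by upstream and downstream ATXN2 gene portions) were treated 24 h at 37 °C with compounds at up to 57 uM. SteadyGlo luminescence gave expression; GF-AFC fluorescence gave viability.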
# HepG2 tox: HepG2 cytotoxicity, counter-screen for TGF-b inhibitors; HepG2 CAGA-GFP viability, ATP luminescence, 18 h; Potency, µM (top dose mostly 46.1 µM), for inactives: at the top dose activity change, negative = cytotoxicity, actives largely listed as cytotoxic; 410,000 tested, 0.76% active
#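 CellTiter-Glo luminescence gave cytotoxicity after 18 hours at 37 degrees C. The cells were HepG2 CAGA-GFP in 1% FBS DMEM, stimulated with 500 pg/mL TGF-beta after compound addition. %Activity was normalised to no-cell wells (complete cell-killing) and DMSO (no toxicity), and curves were fitted and classified.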
# DT40 TDP1 CPT: growth inhibition of DT40 Tdp1-/-;hTDP1 cells with camptothecin (screen for TDP1 inhibitors). Potency, µM (series often up to 46.2 µM), inactives show top-dose activity change, negative = growth inhibition, most hits filed as inhibitors. chicken DT40 Tdp1-/-;hTDP1 cells + 20 nM CPT, ATP luminescence, 48 h. 420,000 tested, 12% active. AID 686979; also: % is scaled to controls: 0 for no effect and ±100 for the full control effect; nearly all actives have a fitted effect of over 55% in size
#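 Cell growth measured by CellTiter-Glo luminescence after a minimum 48 h, 37 C compound exposure with 20 nM CPT in Tdp1-knockout DT40 cells stably expressing hTDP1, seeded 400/well; qHTS titration format.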
# * hit, by the source's call; i = inactive; ? = inconclusive; · = not tested or not shown; [ ] = remark or other dose. Sampled rows, rich in hits. Any-hit rate of the full collection: about 17%. Calls follow the shape of the dose curve; as a rule, active = well fitted curve in the direction sought with a large enough effect; inconclusive = small, poorly fitted or top-dose-only effect, or another doubt; inactive = no such curve, though single readings can be large; an effect the other way counts as inactive or inconclusive. Potency is read from the fitted curve at half-maximal effect.
SMILES,TGFb SMAD3 inh,ATXN viability,TDP1 cell noCPT,ATXN2 expr inh,HepG2 tox,DT40 TDP1 CPT
O=S1(=O)CC(N2CCN(CCO)CC2)CN1Cc1cn(Cc2cccc(C(F)(F)F)c2)nn1 (centres undefined),·,i,-3%,2%,·,-15%
COc1cc(C)c(C2NC(=O)c3ccccc3N2)cc1C (centres undefined),?,?,2.1µM*,-6%,-31%,2.6µM*
CCC1(C2CCN(Cc3ccccn3)CC2)NC(=O)N(CC2COc3ccccc3O2)C1=O (centres undefined),·,i,-7%,·,·,-7%[9.04 µM]
Cc1ccccc1CN(c1ccc(C(=O)Nc2ccccc2C(=O)NCc2ccco2)cc1)S(C)(=O)=O,-28%,i,?,-6%,-10%,?
COCC(=O)OCC(=O)c1cc(C)n(-c2ccc(Br)cc2)c1C,0%,i,-19%,-15%,3%,?
Cc1cc(N(C)C)ccc1N=Nc1ccc2ncccc2c1,-9%,?,?,·,-5%,?
O=C(NCc1cccs1)c1ccc(CSc2nc3ccncc3n2Cc2cccc(F)c2)cc1,?,?,21µM*,-21%,-32%,?
COc1ccc(C(=O)NC2CCCc3ccccc32)cc1[N+](=O)[O-] (centres undefined),-13%,i,3.7µM*,-24%,2%,5.2µM*
COc1ccc(N(Cc2cc3cccc(C)c3[nH]c2=O)C(=O)c2cccc(Cl)c2)cc1,-29%,?,8.2µM*,-27%,-20%,10µM*
CCc1cc(C(=O)NCC(c2ccco2)N2CCCCC2)sc1C (centres undefined),3%,i,15µM*,·,-20%,?
CN(C)Cc1csc(Nc2ccc(C(F)(F)F)cn2)n1,41%,i,-84%,2%,-35%,26µM*
COc1cccc(C(=O)Nc2ccccc2C(=O)OCc2cc(=O)n3c4c(sc3n2)CCCC4)c1,-25%,·,16µM*,·,-9%,?
COc1ccc(CNC(=O)C(c2ccc(C)o2)N(Cc2cccs2)C(=O)Cc2cccs2)cc1 (centres undefined),0%,i,?,-24%,-16%,29µM*
CC(C)c1ccc(-c2noc(SCC(=O)N3CCCCC3)n2)cc1,1%,?,12µM*,0%,-14%,?
CN(CCO)c1ccc(-c2nn(C)c(=O)c3ccccc23)cc1[N+](=O)[O-],1%,?,8.2µM*,·,-25%,?
CNC(=S)NCCC(c1ccccc1)c1ccccc1,-22%,i,-34%,-30%[11.3 µM],1%,-23%
Cc1ccccc1CSc1cn(CC(=O)N2CCCCCC2)c2ccccc12,-28%,·,23µM*,·,-21%,?
CC(=O)c1c(C)oc2ccc(N(C(=O)Oc3ccccc3)S(=O)(=O)c3ccc(C(C)(C)C)cc3)cc12,-22%,i,9.2µM*,-8%,-12%,5.2µM*
COc1ccc(C(=O)Nc2nncs2)cc1S(=O)(=O)N1CCOCC1,2%,i,6%,-3%,-2%,3%
O=C(CC1N=C2c3ccccc3N=C(SCC(=O)Nc3cccc(C(F)(F)F)c3)N2C1=O)NCc1cccs1 (centres undefined),?,·,?,-18%,-23%,?

# Source: PubChem BioAssay
